From PubChem BioAssay
A selection: hits, their analogues and other compounds. The true share with any hit is near 12%.
BAZ2B inh – BAZ2B (human) inhibition | Q9UIF8 | AlphaScreen BAZ2B-H3K14Ac peptide displacement | Potency, µM (top dose mostly 114 µM), most hits filed as inhibitors | 4.4% of 360,000 active; note: nearly all actives have a fitted effect of over 60% in size
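Inhibition is scored as reduced AlphaScreen emission. The BAZ2B/b-H3(5-23)K14Ac complex (50 nM each) in PBS pH 7.4, 0.01% Tween-20 meets compound (up to 110 uM) for 30 min at RT before bead addition.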
HP1b binding inh – blocks HP1-beta chromodomain binding to methylated histone tails; P83916; AlphaScreen HP1-beta / biotin-H3K9me3 peptide binding; Potency, µM (doses to about 114 µM), usual class: inhibitors; 0.56% of 390,000 active; AID 540317; note: nearly all actives have a fitted effect of over 70% in size
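Compound inhibition of the preformed complex between 50 nM HP1-beta and 50 nM biotinylated H3K9me3 peptide was read by AlphaScreen. Buffer was PBS pH 7.4 with 0.01% Tween-20. Incubations ran 30 min at room temperature, with 10 ug/mL donor/acceptor beads.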
JMJD2A Tudor inh – JMJD2A Tudor domain (human) inhibition | 4.4% of 390,000 active | AlphaScreen JMJD2A-Tudor / H3K4me3 peptide binding | Potency, µM (highest dose often 114 µM), hits mostly inhibitors; note: nearly all actives have a fitted effect of over 50% in size
PLK1 PBD inh – PLK1 (human) polo-box domain binding inhibition; Plk1 PBD binding of FITC phosphopeptide, fluorescence polarization; AID 720504; 2.8% of 360,000 active; Potency, µM, actives largely listed as inhibitors; P53350; note: series mostly up to about 57 µM; nearly all actives have a fitted effect of over 65% in size
Target sequence (P53350 whole entry, looked up, the tested form may be a part): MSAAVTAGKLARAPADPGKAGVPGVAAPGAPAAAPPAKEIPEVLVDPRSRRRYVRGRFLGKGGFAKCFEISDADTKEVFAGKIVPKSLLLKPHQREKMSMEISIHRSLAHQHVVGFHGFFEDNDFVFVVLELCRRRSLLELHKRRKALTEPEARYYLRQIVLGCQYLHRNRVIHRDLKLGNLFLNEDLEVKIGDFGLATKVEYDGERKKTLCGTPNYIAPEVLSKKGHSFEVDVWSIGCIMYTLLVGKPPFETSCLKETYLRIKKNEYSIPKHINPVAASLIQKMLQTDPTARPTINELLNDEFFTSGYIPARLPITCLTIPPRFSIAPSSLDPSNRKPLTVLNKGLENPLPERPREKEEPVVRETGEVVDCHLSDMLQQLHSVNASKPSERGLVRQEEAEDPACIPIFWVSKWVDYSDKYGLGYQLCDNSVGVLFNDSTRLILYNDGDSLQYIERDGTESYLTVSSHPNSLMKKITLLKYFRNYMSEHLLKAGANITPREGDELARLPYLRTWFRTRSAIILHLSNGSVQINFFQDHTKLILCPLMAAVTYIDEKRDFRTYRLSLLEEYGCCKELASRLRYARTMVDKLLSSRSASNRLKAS
PI5P4Ka inh – blocks human PI5P4K alpha kinase activity; PI5P4Kalpha enzyme, ADP-Glo luminescence, 60 min; active compounds read low; AID 652105; P48426; max response, %; 1.2% of 330,000 active; active = max response of -50% or lower; inconclusive = between -30% and -50%; inactive = -30% or higher; note: value at the top dose of about 77 µM
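Compounds were pin-transferred onto PI5P4Kalpha and substrate in HEPES pH 7.4 buffer with EGTA, CHAPS and 5% DMSO. ATP (5 microM final) started the reaction, which ran 60 minutes at room temperature before ADP-Glo detection.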
G9a inh – inhibitors of human histone lysine methyltransferase G9a. Q96KQ7. G9a H3K9 monomethylation, AlphaScreen, 2 h. Potency, µM (titrated, usually from 102 µM), most hits filed as inhibitors. 8.8% of 350,000 active. AID 504332; note: nearly all actives have a fitted effect of over 75% in size
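G9a (20 nM) was preincubated 15 min with compound, then reacted 2 h at room temperature with 500 nM biotin-H3K9 peptide and 20 µM SAM. Monomethyl-H3K9 detected by AlphaScreen using anti-H3K9me1 antibody.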
Each line names hits and unclear results; the compound was inactive in the other large screens. Unless noted, calls come from the whole dose curve; as a rule, active = well fitted curve in the direction sought with a large enough effect; inconclusive = small, poorly fitted or top-dose-only effect, or another doubt; inactive = no such curve, though single readings can be large; an effect the other way counts as inactive or inconclusive.

CC1CCN(S(=O)(=O)c2cc(C(=O)NCc3ccc(N(C)C)cc3)n(C)c2)CC1	BAZ2B inh 35.5µM, JMJD2A Tudor inh 56.2µM, G9a inh 10µM (no result: PLK1 PBD inh, PI5P4Ka inh)
COc1ccc(NCC(=O)Nc2ccc(Br)cc2F)c(OC)c1	BAZ2B inh 40µM, HP1b binding inh inconclusive, JMJD2A Tudor inh 56µM (no result: G9a inh)
Cc1ccc(C(=O)NCCCNC(=O)c2ccccn2)cc1	none
Cc1ccc(OCC(=O)OC2=C(C(=O)c3ccccc3)N(C)S(=O)(=O)c3ccccc32)cc1	JMJD2A Tudor inh inconclusive, G9a inh 20µM (no result: PLK1 PBD inh, PI5P4Ka inh)
COc1ccc2nc(NC(=O)CSCC(=O)Nc3cc(C)on3)sc2c1	none
COC(=O)c1ccc(-n2c(C)cc(C(=O)COC(=O)CNS(=O)(=O)c3ccc(C)cc3)c2C)cc1	JMJD2A Tudor inh 22.4µM, G9a inh inconclusive
Cc1cc(N2CCN(C)CC2)nc2ccc(NC(=S)N3CCN(c4cccc(Cl)c4)CC3)cc12	none
O=C1c2ccccc2-c2onc3ccc(N4CCCC4)c1c23	BAZ2B inh 14µM, HP1b binding inh 20µM, JMJD2A Tudor inh inconclusive, PLK1 PBD inh inconclusive, G9a inh 10µM
CN1CCN(CCC(=O)Nc2cccc(Br)c2)CC1	G9a inh 56µM
CCCN1CCC(=NNC(=O)c2ccc(Br)o2)CC1	none (no result: PI5P4Ka inh)
CCOC(=O)c1ccc(NC(=S)NNC(=O)C2(C)CC2(Cl)Cl)cc1 (stereo not drawn)	G9a inh 10µM
COc1ccc(Cl)cc1NC(=O)Cn1nnc(C(=O)NCCc2ccc(OC)c(OC)c2)c1N	PI5P4Ka inh inconclusive
C[C@H]1C(=O)N(S(=O)(=O)c2ccc([N+](=O)[O-])cc2)[C@H]1c1ccc(F)cc1	none (no result: BAZ2B inh, PLK1 PBD inh, PI5P4Ka inh, G9a inh)
COCC(=O)N1CCC2(CC1)CN(Cc1ccccc1OC)C2	none (no result: BAZ2B inh, HP1b binding inh, JMJD2A Tudor inh, PLK1 PBD inh, PI5P4Ka inh)
COc1cccc(C(=O)NCCS(=O)(=O)NCc2ccccn2)c1	JMJD2A Tudor inh 2.51µM, G9a inh inconclusive
Cc1cc(OC(C)C(=O)NCc2ccncc2)c2c(C)cc(=O)oc2c1 (stereo not drawn)	PLK1 PBD inh inconclusive
CCN(CC)C(=O)CSc1nc2ccsc2c(=O)n1CCCC(=O)NCCc1ccc(S(N)(=O)=O)cc1	HP1b binding inh inconclusive, JMJD2A Tudor inh inconclusive, PLK1 PBD inh 3.77µM (no result: BAZ2B inh)
O=[N+]([O-])c1ccc(CN2CCSCC2)cc1	BAZ2B inh 70.8µM, HP1b binding inh 25.1µM, JMJD2A Tudor inh 1.58µM, G9a inh 25.1µM
Cc1ccccc1NC(=O)Cn1c(=O)n(Cc2ccc3c(c2)OCO3)c(=O)c2oc3ccccc3c21	none (no result: PLK1 PBD inh, PI5P4Ka inh)
CCN(CC(=O)Nc1ccccc1OC)C(=O)CSCC(=O)Nc1ccc(OC)cc1	none
N/C(=N\OC(=O)c1ccc(Br)cc1)c1cccc([N+](=O)[O-])c1	none
COCC[N+]1(C)CCCCC1	JMJD2A Tudor inh inconclusive, G9a inh 4.47µM
COCCNC(=O)c1ccc2c(=O)n(Cc3ccco3)c(SCC(=O)Nc3ccc(OC)cc3OC)nc2c1	JMJD2A Tudor inh 56.2µM, PLK1 PBD inh inconclusive
COc1ccc(C2NC(=S)N(c3ccccc3)C(C)=C2C(=O)Nc2ccccc2)cc1 (stereo not drawn)	G9a inh inconclusive
CN(C)c1ccc(S(=O)(=O)NCC(=O)NCc2ccccc2)cc1[N+](=O)[O-]	BAZ2B inh inconclusive, JMJD2A Tudor inh inconclusive, PLK1 PBD inh 11.9µM, G9a inh 44.7µM
COc1ccc(-c2c(C)nn3c(C(F)(F)F)cc(C)nc23)cc1OC	JMJD2A Tudor inh inconclusive (no result: PLK1 PBD inh, PI5P4Ka inh)
COc1ccc(OC)c(S(=O)(=O)N2CCN(c3ccccc3)CC2)c1	none
CCOC(=O)c1cc2occc2n1Cc1c(F)cccc1Cl	BAZ2B inh 50µM, G9a inh inconclusive
